According to PubChem BioAssay AID743280 (The Scripps Research Institute Molecular Screening Center, 2014):
Hit rate of the full screen: of about 2,000 compounds, about 680 (34%) were called active. These entries were drawn from the full list. Unmarked numbers belong to inactive results.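 Rule for the calls: active = mean inhibition across triplicates above the hit cutoff set in the earlier primary screen (cut at about 19% in these data); inactive = the rest.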

These compounds were tested against Group 3 secretory phospholipase A2 (Homo sapiens) (UniProt Q9NZ20) (assay: HGIII-sPLA2 enzyme inhibition – biochemical, QFRET, triplicate, confirmation (AID 743280;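 note: 0% = enzyme with DMSO and 100% = DMSO wells lacking enzyme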)). Details: recombinant hGIII-sPLA2, BODIPY PC-A2 QFRET fluorescence; at 12.2 µM; stronger effect = higher value.
Sequence of Group 3 secretory phospholipase A2 (Homo sapiens) (Q9NZ20 whole entry, looked up): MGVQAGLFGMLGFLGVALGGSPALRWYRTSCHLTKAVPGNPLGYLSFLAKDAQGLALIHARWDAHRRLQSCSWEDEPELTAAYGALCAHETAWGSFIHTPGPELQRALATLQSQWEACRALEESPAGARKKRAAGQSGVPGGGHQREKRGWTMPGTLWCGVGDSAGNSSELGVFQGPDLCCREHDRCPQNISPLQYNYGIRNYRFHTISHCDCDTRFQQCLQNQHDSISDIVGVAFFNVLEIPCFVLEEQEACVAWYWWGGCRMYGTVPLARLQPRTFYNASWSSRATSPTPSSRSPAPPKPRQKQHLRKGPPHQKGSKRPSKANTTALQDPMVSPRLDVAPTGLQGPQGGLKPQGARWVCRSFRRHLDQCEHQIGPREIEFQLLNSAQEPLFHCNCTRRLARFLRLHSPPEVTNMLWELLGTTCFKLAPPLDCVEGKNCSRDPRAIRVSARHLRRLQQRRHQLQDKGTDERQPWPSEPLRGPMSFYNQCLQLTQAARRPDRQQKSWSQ
With Cc1ccc(-c2csc(NNC(=O)c3ccccc3)n2)cc1 the inhibition was 56.7% (active).
CC(C)CC(=O)NC(=S)NNC(=O)c1cccc([N+](=O)[O-])c1 was tested, and the inhibition was 31.6% (active).
Compound Cc1cc(-n2nc(C)cc2C)n2ncc(-c3ccccc3)c2n1 has an inhibition of 14.7%.
Oc1ccc2ccccc2c1N=Nc1nccs1 was tested, and the inhibition was 47.5% (active).
With COCCCNC(=O)CNC(=S)N(Cc1cc(OC)c(OC)c(OC)c1)C1CCCC1 the inhibition was 7.62%.
With CCCCn1c(=S)[nH]c2ccccc2c1=O the inhibition was 12.9%.
NC(Cc1ccccc1)c1csc(Nc2cc(Oc3ccccc3)ncn2)n1 (stereo not drawn) showed an inhibition of 9.47%.
COc1ccccc1OCCn1c(SCC(N)=O)nc2ccccc21 was tested, and the inhibition was 13.8%.
CCOc1ccc2[nH]c(=S)sc2c1 was tested, and the inhibition was 27.4% (active).
CCOC(=O)NC(=O)/C(C#N)=C\c1ccccc1 gave an inhibition of -5.62%.
In the case of Brc1ccccc1C1Nc2cccc3cccc(c23)N1, the inhibition is reported as 58.1% (active).
In the case of Cc1cccc(NC(=S)NCCN(C2CCCCC2)C2CCCC2)c1, the inhibition is reported as 15.1%.
CC(=O)/C(=N\Nc1ccc(Cl)cc1Cl)Sc1cccc2cccnc12 gave an inhibition of -6.23%.
For COc1ccc2c(c1)c(=Cc1ccc(N(C)C)cc1)c1cc(-c3ccccc3)[n+](C)n12, the inhibition was 45.1% (active).
Cc1cc(NCCc2c[nH]c3ccccc23)ccc1Oc1cccnc1 showed an inhibition of 10.5%.
With Cc1ccc(S(=O)(=O)N2CCOCC2)cc1C(=O)NC(=S)N(Cc1ccccc1)C(C)C the inhibition was 21.7% (active).
For O=C(/C=C/c1c(Cl)cccc1Cl)NCc1ccccc1, the inhibition was 3.51%.
With O=C(NNC(=S)Nc1ccc(Br)cc1Cl)c1ccco1 the inhibition was 32.4% (active).
NC(c1csc(NC(=O)Nc2ccccc2Oc2ccccc2)n1)c1ccccc1Cl (stereo not drawn) showed an inhibition of 8.22%.
In the case of CC(NC(=O)COC(=O)Cn1cc(C(F)(F)F)ccc1=O)c1ccccc1 (stereo not drawn), the inhibition is reported as 0.6%.
O=C(NNC(=S)Nc1ccc(F)cc1)[C@H]1C[C@@H]1c1ccccc1 was tested, and the inhibition was 35.9% (active).
CN(C)c1ccc(NC(=O)NC2CCCCN(Cc3ccc(Cl)cc3)C2=O)cc1 (stereo not drawn) was tested, and the inhibition was 6.59%.
For COc1ccc(C(=O)Nc2sc(C)c(C)c2CN2CCOCC2)cc1, the inhibition was 8%.
Compound COc1ccnc(NC(=S)N2CCN(c3ncc(C(F)(F)F)cc3Cl)CC2)c1 has an inhibition of 19%.
In the case of N=C(N)SCc1cccc2ccccc12, the inhibition is reported as 23.3% (active).
COc1cc(NS(=O)(=O)c2ccc3ccccc3c2)c2ncccc2c1 showed an inhibition of 11%.
CC(C)c1ccc(Nc2nnc(SCC(=O)c3nnc(-c4ccccc4)o3)s2)cc1 gave an inhibition of 6.4%.
CCOC(=O)C1(Cc2cccc(OC)c2)CCCN(C(=O)CCSC)C1 (stereo not drawn) was tested, and the inhibition was 2.05%.
